Consider five compounds from PubChem BioAssay.

What is called viability is a read-out of living cells in per cent, often relative to untreated cells. As a reminder, the inhibition is the relative decrease from the control value, in per cent.

A short description of assay [1]: reducers of endogenous Her2 protein level, primary screen, SKBR3 breast tumor cells, AlphaScreen, ATP viability (AID 461;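 active means Her2 level under about 52% in both replicate screens, with viability over 70% of control, limit read from the data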;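 on Her2 level: lower value means less Her2 protein in the cells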;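 on viability: percent of carrier control wells set as 100% viability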). Particulars: 18-24 h, measured here: SKBR3 viability, ATP luminescence, at 10 µM. On the technique in general: In Alpha technology, singlet oxygen from a donor bead excites a nearby acceptor bead.
Assay [2] concerns the target Receptor tyrosine-protein kinase erbB-2 (Homo sapiens) (UniProt P04626). The assay is described as above. The note with it: 18-24 h, at 10 µM, stronger effect = lower value.
Assay [3] can be described thus: SK-BR-3 cell growth inhibitors, pilot screen, 24 h, human (AID 572;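 active means viability at or below 10% of carrier control in both of two separate runs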;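 further: compound exposure lasted between 18 and 24 h rather than exactly 24 h; 100% = carrier-treated control wells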). Particulars: SK-BR-3 viability, CellTiter-Glo luminescence, at 10 µM, stronger effect = lower value.
Assay [4] in a line: HUVEC growth inhibition – cell-based, human, primary screen (AID 575;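 active means viability at or below 30% in both replicate assays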;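 further: 100% = median of untreated cell wells with 0.1% DMSO on each plate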). Particulars: HUVEC proliferation, CellTiter-Glo luminescence, 72 h; at 10 µM; stronger effect = lower value. A general note: ATP-based viability assays read luminescence as a measure of living cells.
The nature of assay [5]: growth inhibitors of H69AR lung tumor, primary screen, human, duplicate replicates (AID 580;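 active means viability at or under a set limit in both replicates, limit being median viability minus 3 SD, cut at about 48% in these data, passing the limit was not always enough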;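 further: 100% = mean luminescence of untreated wells and 0% = no signal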). The note with it: H69AR lung tumor cells viability, ATP luminescence, 72 h; at 10 µM; stronger effect = lower value.
A short description of assay [6]: reversal of MRP1-mediated doxorubicin resistance, pilot screen, H69AR cells, doxorubicin co-treatment (AID 601;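 active means viability loss from added drug above about 55%, and viability with drug at most 40%, in both replicates, limit read from the data, passing the limit was not always enough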). Particulars: CellTiter-Glo, 72 h, at 10 µM; for differential viability (reversal): stronger effect = higher value.
A short description of assay [7]: 384-well plate pilot, post-Golgi transport modulator project, inhibition of yeast transport mutant growth (AID 636; in the data active means inhibition above about 31%). The note with it: absorbance 615 nm, about 18 h, stronger effect = higher value.
Assay [8] can be described thus: growth suppression of yeast trafficking mutant, preliminary HTS, modulators of trafficking downstream of Golgi apparatus project, 1536-format plate, OD 615 nm (AID 637). Particulars: yeast transport mutant growth, absorbance 615 nm, 18 h; stronger effect = higher value.
Assay [9] in a line: OD615 S. cerevisiae growth inhibition, permissive medium, pilot counter-assay, permissive growth control for S. cerevisiae lifespan shortening project (AID 705;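 active means growth inhibition above 25% in both replicates, a cutoff set 3 SD above the mean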). The note with it: OD615, 24 h, at 10 µM, stronger effect = higher value.
A short description of assay [10]: Restrictive medium S. cerevisiae growth inhibition, OD615, pilot screen of yeast lifespan reduction project, restrictive growth control (AID 706;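 active means growth inhibition above a set limit, 3 SD over mean compound inhibition, in both replicates, cut at about 43% in these data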;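 further: modified DeaD lifespan yeast strain shifted to restrictive glucose medium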). The note with it: OD615, 48 h, at 10 µM, stronger effect = higher value.
A short description of assay [11]: viability gain of MRP-1-high H69AR cells under doxorubicin, pilot screen, MRP-1 activator project, CellTiter-Glo, duplicate (AID 807;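 active means viability increase at or above a cutoff of the median across tested compounds plus 3 SD, cut at about 8.5% in these data, passing the limit was not always enough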;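 further: compound pretreatment 18-22 h then 72 h combined with doxorubicin; 0% = doxorubicin alone and 100% = vehicle without doxorubicin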). The note with it: H69AR viability with doxorubicin, CellTiter-Glo luminescence; at 10 µM; stronger effect = higher value.
A short description of assay [12]: growth suppression of beta-catenin knockout HCT116, pilot screen, human colon tumor cells (AID 823;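 active means cell viability at or below a set limit in both duplicate runs, the limit being the all-compound median minus 4 SD, cut at about 23% in these data, passing the limit was not always enough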;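 further: 0% = wells killed by 20 µM Hyamine and 100% = untreated DMSO cell wells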). Particulars: CellTiter-Glo, 60 h, at 10 µM, stronger effect = lower value.
Assay [13] can be described thus: growth suppression of PTEN-deleted HCT116, pilot screen, cell-based, HCT116 clonal line, CellTiter-Glo (AID 824;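 active means viability at or below 27.92% in each of two runs, the all-compound median minus 4 SD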;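 further: 0% = 20 µM Hyamine control and 100% = vehicle cell control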). Particulars: 60 h, at 10 µM, stronger effect = lower value.
Assay [14] is described as follows: inhibitors of the yeast RAM network, pilot screen, dse1pr::URA3 reporter, 5-FOA selection (AID 869;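 active means inhibition over a set limit, the all-compound mean plus 3 SD, in both replicate runs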;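 further: 0% = DMSO wells with no growth and 100% = 10 µM 1-NA-PP1 with full growth; RAM network block rescues cells from 5-FOA so hits raise OD615 growth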). The note with it: S. cerevisiae dse1pr::URA3 5-FOA growth, OD615, 2 d; at 10 µM; stronger effect = higher value; strain carries analog-sensitive mutant Cbk1 kinase.
Assay [15] in a line: RAM signaling pathway blockade in yeast – S. cerevisiae, Pdr1DBD-CYC8 efflux-inhibited sensitized strain, primary screen (AID 1298;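 active means RAM network inhibition above 8.4% in each of two replicates, 3 SD over the compound average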;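 further: 0% = DMSO untreated cells without growth and 100% = 10 µM 1-NA-PP1 full growth; higher means more yeast growth rescued from 5-FOA killing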). Particulars: S. cerevisiae cbk1-as DSE1-URA3 strain, 5-FOA growth OD615, 2 d; at 50 µM; stronger effect = higher value.
Setting [16] is: H69AR cells + 2 uM doxorubicin, measured here: viability with 2 uM doxorubicin, stronger effect = lower value.
Setting [17] is: H69AR cells, compound alone cytotoxicity.

Records with an inconclusive call do not appear. The source made the active and inactive calls. Unless noted, no stated cut-off is given here; in the data, active means inhibition above about 30%; inactive means the rest.

Chain of Receptor tyrosine-protein kinase erbB-2 (Homo sapiens) (P04626 whole entry, looked up): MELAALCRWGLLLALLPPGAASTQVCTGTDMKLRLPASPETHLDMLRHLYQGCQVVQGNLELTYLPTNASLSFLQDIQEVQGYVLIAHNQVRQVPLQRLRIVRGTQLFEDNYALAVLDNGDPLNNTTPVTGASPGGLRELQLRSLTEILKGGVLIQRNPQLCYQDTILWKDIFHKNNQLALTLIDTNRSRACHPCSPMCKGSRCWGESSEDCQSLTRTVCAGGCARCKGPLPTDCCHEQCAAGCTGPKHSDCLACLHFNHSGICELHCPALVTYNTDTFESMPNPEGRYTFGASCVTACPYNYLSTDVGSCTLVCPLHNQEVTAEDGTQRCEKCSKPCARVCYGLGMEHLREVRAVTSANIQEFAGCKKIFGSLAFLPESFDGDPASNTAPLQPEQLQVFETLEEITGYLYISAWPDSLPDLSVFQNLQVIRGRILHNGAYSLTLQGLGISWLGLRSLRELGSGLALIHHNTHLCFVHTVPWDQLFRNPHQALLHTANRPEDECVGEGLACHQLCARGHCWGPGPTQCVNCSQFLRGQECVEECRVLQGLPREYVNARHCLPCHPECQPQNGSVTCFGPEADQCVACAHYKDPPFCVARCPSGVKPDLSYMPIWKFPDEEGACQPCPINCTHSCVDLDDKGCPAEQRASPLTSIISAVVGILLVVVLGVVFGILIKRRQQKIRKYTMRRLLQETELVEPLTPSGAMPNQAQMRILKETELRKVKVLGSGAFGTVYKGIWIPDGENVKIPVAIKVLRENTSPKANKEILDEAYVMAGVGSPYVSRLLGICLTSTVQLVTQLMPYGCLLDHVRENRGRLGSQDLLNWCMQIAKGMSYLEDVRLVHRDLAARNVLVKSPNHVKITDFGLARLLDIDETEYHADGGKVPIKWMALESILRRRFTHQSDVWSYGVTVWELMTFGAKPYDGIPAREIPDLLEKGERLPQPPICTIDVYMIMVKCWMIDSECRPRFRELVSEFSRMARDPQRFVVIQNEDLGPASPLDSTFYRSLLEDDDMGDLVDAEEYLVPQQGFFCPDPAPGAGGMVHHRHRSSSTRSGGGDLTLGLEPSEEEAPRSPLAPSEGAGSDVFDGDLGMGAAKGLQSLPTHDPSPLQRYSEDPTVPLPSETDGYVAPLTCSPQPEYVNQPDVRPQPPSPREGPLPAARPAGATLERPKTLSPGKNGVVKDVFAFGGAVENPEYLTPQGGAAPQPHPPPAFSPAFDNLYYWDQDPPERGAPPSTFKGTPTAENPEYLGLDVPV

As to `C=C(Cl)COc1ccc2c(C)cc(=O)oc2c1`, the viability was 108% in assay [1]; 108% (inactive) in assay [3]; 102% (inactive) in assay [4]; 101% (inactive) in assay [5]; 103% in assay [6] (setting [16]); 101% in assay [6] (setting [17]). For the same compound, the viability in [12] is 97.8% (inactive); in assay [13], 84% (inactive). Further, the Her2 level in [2] was 92.5% (inactive). In assay [6] (H69AR cells + 2 uM doxorubicin), the differential viability (reversal) is -2.75% (inactive). Moreover, the inhibition in assay [7] is 1.89% (inactive); in assay [8], -5.56% (inactive); in assay [14], 0.795% (inactive). For the same compound, the growth inhibition is -6.04% (inactive) in [9] and 5.47% (inactive) in assay [10]. Besides, in [11], the viability increase was -0.42% (inactive). The RAM network inhibition in assay [15] was 0.1% (inactive).

Turning to `COc1ccc(-c2nc(CSCC(=O)N3CCN(c4cccc(C)c4)C(C)C3)c(C)o2)cc1OC` (stereo not given), the viability in assay [1] was 102%; in assay [3], 102% (inactive); in assay [4] it was 54.6% (inactive); in assay [5], 85.7% (inactive); in assay [6] (setting [16]), 91.7%; in assay [6] (setting [17]), 85.7%. Also, the viability in [12] is 56.9% (inactive); in assay [13], 56.4% (inactive). The Her2 level in assay [2] is 67.5% (inactive). Besides, the differential viability (reversal) in assay [6] (H69AR cells + 2 uM doxorubicin) is -5.97% (inactive). Moreover, the figures for the inhibition in assay [7], in assay [8] and in assay [14] were -2.27% (inactive), 1.33% (inactive) and 1.96% (inactive), respectively. Besides, the growth inhibition in [9] is -4.45% (inactive); in assay [10] it was 8.39% (inactive). For the same compound, the viability increase in assay [11] is 0.02% (inactive). Moreover, the RAM network inhibition in [15] was 7.25% (inactive).

Regarding `O=C(NCCN1CCCCCC1)c1ccc(CS(=O)(=O)c2ccc(Br)cc2)o1`, the viability in [1] was 86.5%; in assay [3], 86.5% (inactive); in assay [4], 86.2% (inactive); in assay [5], 91% (inactive); in [6] (setting [16]), 83.1%; in assay [6] (setting [17]), 91%. The viability was 78% (inactive) in [12] and 82.6% (inactive) in [13]. In addition, the Her2 level in assay [2] was 104% (inactive). In [6] (H69AR cells + 2 uM doxorubicin), the differential viability (reversal) was 7.95% (inactive). The inhibition was 0.8% (inactive) in [7], 2.5% (inactive) in [8] and -0.1% (inactive) in assay [14]. Moreover, the growth inhibition in assay [9] was -6.86% (inactive); in assay [10], -14.6% (inactive). The viability increase in assay [11] is -3.11% (inactive). Moreover, the RAM network inhibition in assay [15] is 4.63% (inactive).

On to `COC(=O)CSc1nc2nc(C)cc(C)n2n1`, for which the viability in assay [1] was 99%; in [3] it was 99% (inactive); in assay [4], 88.8% (inactive); in [5] it was 99.7% (inactive); in [6] (setting [16]), 94.3%; in assay [6] (setting [17]) it was 99.7%. Further, the viability was 97.7% (inactive) in [12] and 91.2% (inactive) in [13]. For the same compound, in [2], the Her2 level was 96.5% (inactive). The differential viability (reversal) in assay [6] (H69AR cells + 2 uM doxorubicin) was 5.46% (inactive). The inhibition in assay [7] was -3.73% (inactive); in assay [8] it was 3.17% (inactive); in assay [14], 2.01% (inactive). Also, the growth inhibition in assay [9] was -2.5% (inactive); in assay [10], 1.47% (inactive). Further, the viability increase in [11] was -0.51% (inactive). The RAM network inhibition in assay [15] is 2.93% (inactive).

Take `CN1CCc2c(sc3c2C(=O)NC(c2cccc(OC(=O)c4cccs4)c2)N3)C1` (stereo not given): the viability is 81.5% in [1]; 81.5% (inactive) in assay [3]; 68% (inactive) in [4]; 85.6% (inactive) in assay [5]; 94.6% in assay [6] (setting [16]); 85.6% in assay [6] (setting [17]). In addition, the viability in [12] was 96.3% (inactive); in assay [13], 93.8% (inactive). Also, the Her2 level in assay [2] was 78.5% (inactive). In addition, in assay [6] (H69AR cells + 2 uM doxorubicin), the differential viability (reversal) was -8.95% (inactive). Besides, the figures for the inhibition in assay [7], in assay [8] and in [14] were -5.07% (inactive), 7.5% (inactive) and 0.215% (inactive), respectively. The growth inhibition was 8.64% (inactive) in [9] and 11.5% (inactive) in assay [10]. Further, the viability increase in assay [11] is -4.85% (inactive). Further, the RAM network inhibition in assay [15] is 4.47% (inactive).
